This is part of a sample that, as a whole, favours compounds with a hit. Of some 83,000 tested, about 20% had one in any assay.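 In brief: 96-well plates, 48 h treatment, single concentration, percent growth endpoint.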 A number with no mark means an inactive call. Calls of active or inactive are those of the source.
Test system: UACC-62 melanoma
Assay: NCI-60 one-dose screen, 48 h (100 = growth as untreated, 0 = no growth, -100 = all killed)
Conditions: 10 µM unless noted
Protocol: Growth inhibition of the UACC-62 human tumor cell line is measured as a screen for anti-cancer activity. Cells are grown in 96 well plates and exposed to the test compound for 48 hours. Compounds are tested at a single concentration, which is 10^-5 M for most compounds. The reported endpoint is percent growth (GI% or GIPRCNT), where numbers from 0 - 100% represent growth inhibition, and numbers from -100% - 0 represent cell death. For example, a value of 40 represents 60% growth inhibition. A value of 0 means no net growth occurred over the course of the experiment. A value of -40 indicates 40% of cells at the beginning of the experiment died by the end of the experiment. A value of -100 means all cells are dead at the end of the experiment.
NCI-60 Human Tumor Cell Lines Screen was performed using the standard one-dose NCI protocol, which is described in more detail at https://dtp.cancer.gov/discovery_development/nci-60/default.htm.
Compounds with GIPRCNT values below 10 were considered active. Activity score was based on GIPRCNT using the following formula: […]
Score is 0 for GIPRCNT values of 100 or above, 50 for GIPRCNT values of 0, and 100 for GIPRCNT values of -100.

| Structure (SMILES) | growth |
| --- | --- |
| Cc1ccc(C2=NN(c3ccc(S(=O)(=O)NC(=O)NCc4ccccc4)cc3)C(c3ccc(N(C)C)cc3)C2)c(C)c1 (stereo not given) | 54.7% |
| COc1cc(/C=C\c2cc(OC)c(OC)c(OC)c2)cc(N/C=C\C(=O)c2c[nH]c3ccccc23)c1OC | 3.34% (active) |
| Cc1cnc(NC(=O)C(Cc2ccccc2)NC(=O)c2ccccc2)s1 (stereo not given) | 62.2% |
| COc1ccc(/C=N/NC(=O)Cn2c(Cc3cccc4ccccc34)nc3ccccc32)cc1 | 87.7% |
| COc1ccc(OC)c(-c2ccc(-c3ccccc3N)c3[nH]c4ccccc4c23)c1 | 64.4% |
| CCO/C=N/NC(=O)c1ccncc1 | 107% |
| Cc1ccc2nc(SCn3nnc4ccccc4c3=O)[nH]c2c1 | 98.4% |
| NC(=O)NNC(=O)c1ccccc1 | 104% |
| CCN1C(=O)/C(=c2\sc3n(c2=O)C2C(NN=3)N(CC)C(=S)N2CC)c2ccccc21 (stereo not given) | 97.8% |
| CC(Br)C(Br)c1cc2c(cc1Br)OCO2 (stereo not given) | 108% |
| C=C1C(=O)O[C@H]2[C@H]1CC/C(COC(=O)NCc1cc(OC)cc(OC)c1)=C\CC[C@@]1(C)O[C@@H]21 | -44.9% (active) |
| Cc1ccc2nc(-c3c(CCCO)noc3N)[nH]c(=O)c2c1 | 104% |
| COc1ccc(C(=O)c2cc(OC)c(OC)c(OC)c2)cc1/C=C/C(=O)c1ccc(O)cc1 | 20.1% |
| COc1ccc(C2NC3=C(CCCC3)C(C#N)(C#N)C2(C#N)C#N)cc1 (stereo not given) | 75.4% |
| O=C(NNC(=S)Nc1ccccc1)c1ccccn1 | 5% (active) |
| O=C1Nc2cc(Cl)ccc2/C1=C/c1ccc(N2CCOCC2)s1 | 103% |
| COc1ccc(/C=C/C(=O)c2ccc(NC(=O)CN3CCN(c4cc5c(cc4F)c(=O)c(C(=O)O)cn5C4CC4)CC3)cc2)cc1 | 93.2% |
| CCCCCCCCCCCCOB(OCCCCCCCCCCCC)OCCCCCCCCCCCC | 104% |
| CCCn1c(=S)sc2c(Cl)nc(C)nc21 | 54.7% |
| COc1cc(-c2n[nH]nc2-c2ccc3c(c2)OCCO3)cc(OC)c1OC | 27% |

| Structure (SMILES) | growth |
| --- | --- |
| CCN1C(=O)N(CC)C2C1NN=c1s/c(=C\c3ccccn3)c(=O)n12 (stereo not given) | 39.8% |
| CC(C)(C)OC(=O)N1C/C(=C\c2cccs2)C(=O)/C(=C/c2cccs2)C1 | 66.7% |
| Oc1ccc(Cl)cc1-c1cc(-c2ccc(Cl)cc2)n[nH]1 | 64% |
| CCNC(=O)CCCCC(=O)c1c(C)[nH]c(/C=C2\N=C(c3ccc[nH]3)C=C2OC)c1C | 61.5% |
| C[N+](C)(C)c1ccc(CC2c3ccccc3-c3ccccc32)cc1 | 81.5% |
| O=C1CCC(=O)N1Cc1ccccc1 | 104% |
| CCOC(=O)c1cc(/C(=N\O)c2cc(OC)c(OC)c(OC)c2)n2cc(C)cc(C)c12 | 19.8% |
| CCC(c1cccc(Br)c1)C(C(=O)O)c1ccc(OC)cc1 (stereo not given) | 82.9% |
| Cc1c(C(=O)NCc2ccccc2)[n+](=O)c2cc(F)ccc2n1[O-] | 104% |
| NC(=O)c1cccc(N2Cc3ccccc3OC3=C2C(=O)c2c(O)ccc(O)c2C3=O)c1 | -86.1% (active) |
| COc1ccc(NC(=O)CSc2nc3ccccc3c(=O)n2Cc2cc(OC)c(OC)c(OC)c2)cc1 | 74.2% |
| Cc1cc(C)c(NC(=O)c2sc3nc4c(cc3c2N)CN(Cc2ccccc2)CC4)c(C)c1 | 24.5% |
| O=C(/C=C/CN1CCOCC1)Nc1cc2c(Nc3ccc(F)c(Cl)c3F)ncnc2cc1OCCOC(F)F | 65.7% |
| Cc1oc2nc[nH]c(=O)c2c1C(=O)/C=C/c1ccc(Cl)cc1 | 18.2% |
| CCN(Cc1ccc(CN(CC)C(=O)C(Cl)(Cl)Cl)cc1)C(=O)C(Cl)(Cl)Cl | 82.7% |
| CCn1cc(C2NC(=O)c3cc(F)ccc3N2)c2cccc(Cl)c21 (stereo not given) | 28.2% |
| CC(C)C[C@H](NC(=O)[C@@H](Cc1ccccc1)n1ccc(Nc2ccccc2)cc1=O)B(O)O | -77.1% (active) |
| CCOC(=O)C(Cc1ccccc1)n1c(O)c(C=Nc2ccc(C(=O)OCCN(CC)CC)cc2)sc1=O (stereo not given) | 97.7% |
| Clc1nc2ccccc2nc1CI | 100% |
| COc1cc(C(=O)CCCl)ccc1O | 97.4% |
